Measured values: PubChem BioAssay AID2069 (Sanford-Burnham Center for Chemical Genomics, 2009)
Among all 1,200 compounds or so, about 210 (18%) were called active. Rule as the data show it: active = inhibition above about 30%; inactive = the rest. Only a sample is shown.

Experiment: HTRF signal interference by compounds, confirmation, artefact control for SUMOylation inhibitor project, biochemical, uHTS (AID 2069)
Details: HTRF interference counterscreen, fluorescence, at 35 µM, stronger effect = higher value

Row | Structure (SMILES) | inhibition
1 | N#Cc1c(-c2ccco2)cc(-c2cccnc2)nc1N | 25.1% (inactive)
2 | Cc1cc(NCCO)c2cc(O)ccc2n1 | 57.5% (active)
3 | Cc1ccccc1N=Cc1cc2c(cc1[N+](=O)[O-])OCO2 | -2.65% (inactive)
4 | CCCCC[C@H](O)/C=C/[C@@H]1[C@@H](C/C=C\CCCC(=O)OC)[C@@H](O)C[C@H]1O | 23.6% (inactive)
5 | O=C(Nc1nnc(-c2ccccc2SCc2ccccc2)s1)Nc1ccccc1F | 6.45% (inactive)
6 | O=C(Nc1ccc(Br)cc1)c1ccc(N2C(=O)C3CC=C(Cl)CC3C2=O)cc1 (centres undefined) | -0.95% (inactive)
7 | CCc1ccc(S(=O)(=O)/N=C2\C=CC(=O)c3ccccc32)cc1 | 7.75% (inactive)
8 | CC(=O)Nc1ccc2nc3ccccc3nc2c1 | 36.7% (active)
9 | NC(=O)CC(NC(=O)Cc1cccc2ccccc12)c1ccc(NC2CCCCCC2)c([N+](=O)[O-])c1 (centres undefined) | 6.15% (inactive)
10 | O=C(Cn1c2ccccc2c(=O)c2ccccc21)N/N=C/c1cc([N+](=O)[O-])ccc1N1CCCCCC1 | 10.9% (inactive)
11 | Cc1cc(NC(=O)CSc2nc3cc(C(=O)NCCCOC(C)C)ccc3c(=O)n2Cc2ccco2)no1 | 6.6% (inactive)
12 | NC(=O)C1CCN(C2=C(NS(=O)(=O)c3ccc(Cl)cc3)C(=O)c3ccccc3C2=O)CC1 | -20.8% (inactive)
13 | Cc1ccc(NC(=O)Cn2c(O)c(N=NC(=O)c3cc4ccccc4cc3O)c3ccccc32)cc1 | 8.55% (inactive)
14 | CC(C)Cn1c(N)c(C(=O)NCc2cccs2)c2nc3ccccc3nc21 | 25.2% (inactive)
15 | O=C(CNc1ccc2ccccc2c1)N/N=C/c1cc2ccccc2nc1Cl | 2.4% (inactive)
16 | O=C(N/N=C/c1ccc(-c2cccc([N+](=O)[O-])c2)o1)c1ccccc1O | 2.3% (inactive)
17 | CCOC(=O)C1CC(=O)c2cc(OC)c(OC)cc2C1 (centres undefined) | -1.1% (inactive)
18 | Cc1c(CC(=O)O)c(=O)oc2c(C)c(OCc3ccc(F)cc3Cl)ccc12 | -7.8% (inactive)
19 | Cc1ccc(NC(=O)Nc2ccno2)cc1 | 48.2% (active)
20 | COc1ccc(CC2S/C(=N/N=C/c3ccccc3O)NC2=O)cc1 (centres undefined) | 65.5% (active)
21 | Cc1ccc(C(=O)N[C@H](C(=O)Nc2cc(Cl)cc(Cl)c2)C(C)C)cc1 | 3.15% (inactive)
22 | CCN(CC)C(=O)c1sc2nc(-c3ccncc3)[nH]c(=O)c2c1C | 47.2% (active)
23 | O=[N+]([O-])c1c(NCCO)cc(N2CCC3(CC2)OCCO3)c2nonc12 | -10.3% (inactive)
24 | Cc1ccc(S(=O)(=O)NNC(=O)Nc2cccc3ccccc23)cc1 | 4.05% (inactive)
25 | COc1ccc2nc(NC(=O)CCc3ccc(OC)c(OC)c3)sc2c1 | 10.8% (inactive)

Row | Structure (SMILES) | inhibition
26 | CC(=O)Nc1ccc(NC2=C/C(=N/S(=O)(=O)c3cccs3)c3ccccc3C2=O)cc1 | -7.75% (inactive)
27 | Cc1ccc(-c2[nH]c(-c3ccc(C(=O)O)cc3)nc2-c2ccccc2)cc1 | 43.1% (active)
28 | CCOc1cc(/C=C2/C(=O)N(c3ccccc3)N=C2C)ccc1OC(=O)c1ccco1 | -12.2% (inactive)
29 | S=C(Nc1ccc2nsnc2c1)N1CCCC1 | 35.6% (active)
30 | O=C(N/N=C/c1ccc(N2CCOCC2)cc1)c1ccccc1NS(=O)(=O)c1cccs1 | 24.1% (inactive)
31 | CN(C)C=Nc1ccc2nn(-c3ccccc3)nc2c1 | 58.8% (active)
32 | Cc1cc(/C=C2\C(=N)N3N=C(c4ccco4)SC3=NC2=O)c(C)n1Cc1ccccc1 | 7.7% (inactive)
33 | O=S(=O)(c1ccc2nc(-c3ccco3)c(-c3ccco3)nc2c1)N1CCOCC1 | 30.4% (active)
34 | Cc1cc(C)cc(Oc2coc3c(CN(C)C)c(O)ccc3c2=O)c1 | 48.2% (active)
35 | C=CCn1c(NS(=O)(=O)c2ccccc2)c(S(=O)(=O)c2ccc(C)cc2)c2nc3ccccc3nc21 | 23.6% (inactive)
36 | c1coc(-c2nnc(-c3ccco3)nn2)c1 | 7.95% (inactive)
37 | CC1CCCCC1NC(=O)c1cc2c(=O)n3ccccc3nc2n1C (centres undefined) | 57.8% (active)
38 | O=C(Nc1ccc(N2CCOCC2)c2nonc12)C1CCCC1 | -18.9% (inactive)
39 | CC(C)C(=O)Nc1cccc(C(=O)NCc2ccc3c(c2)OCO3)c1 | -4.7% (inactive)
40 | COc1ccc2[nH]c3c(=O)n(CCCC(=O)NC4CCC(C)CC4)c(=S)[nH]c3c2c1 (centres undefined) | 6.2% (inactive)
41 | Cc1ccc(C(=O)Nc2sc3c(c2C(=O)NCc2ccco2)CCCC3)cc1 | 29.9% (inactive)
42 | O=C1Nc2ccc([N+](=O)[O-])cc2C1=Nc1cccc(CO)c1 | 3.75% (inactive)
43 | COc1ccccc1NC(=O)Nc1ccnn1Cc1cccs1 | 63.1% (active)
44 | Cc1ccc(NC(=O)Cn2c(=O)oc3cc(S(=O)(=O)N4CCC(C)CC4)ccc32)cc1C | -3.55% (inactive)
45 | O=C(Nc1ccc2oc(-c3ccc4ccccc4c3)nc2c1)c1ccc2c(c1)OCCO2 | 8.15% (inactive)
46 | COc1ccc(C(N)c2nccc3cc(OC)c(OC)cc23)cc1OC (centres undefined) | -2.9% (inactive)
47 | O=C1OC(Nc2ccc3ncccc3c2)c2ccccc21 (centres undefined) | 24% (inactive)
48 | O=C(NC(=S)Nc1cccc2c(O)cccc12)c1ccccc1[N+](=O)[O-] | -1.65% (inactive)
49 | N#CC1=C(N)Oc2n[nH]c(-c3cccs3)c2C1c1ccoc1 (centres undefined) | -10.8% (inactive)
50 | Cc1oc(-c2ccc(F)cc2)cc1-c1nn2c(-c3ccoc3C)nnc2s1 | -3.45% (inactive)

Row | Structure (SMILES) | inhibition
51 | Cc1cc(/C=C2\SC(=S)NC2=O)c(C)[nH]1 | 3.5% (inactive)
52 | Cc1ccc(C(=O)Nc2nnc(CC(=O)N/N=C/c3ccc(O)c(O)c3)s2)cc1 | -1% (inactive)
53 | NN1C(=O)/C(=C\c2ccco2)SC1=S | 4.75% (inactive)
54 | CCOc1ccccc1Oc1c(C)oc2c(CN3CCN(C)CC3)c(O)ccc2c1=O | 40.3% (active)
55 | CCC(=O)N1CCc2cc(S(=O)(=O)NC(C(=O)NCc3ccc(C)cc3)C(C)C)ccc21 (centres undefined) | -2.25% (inactive)
56 | O=C(N/N=C/c1ccc(O)cc1O)C(=O)N/N=C/c1ccc(O)cc1O | 63.6% (active)
57 | Cn1c(=O)n(C)c2cc(S(=O)(=O)NCCO)ccc21 | -3.1% (inactive)
58 | CC(NC(=O)OC(C)(C)C)C(=O)Oc1ccc2ccc(=O)oc2c1 (centres undefined) | 25.8% (inactive)
59 | CCOC(=O)C1=C(C)NC(=O)CC1c1cc2c(cc1[N+](=O)[O-])OCO2 (centres undefined) | -4.35% (inactive)
60 | Cc1[nH][nH]c(=O)c1C(c1c(C)[nH][nH]c1=O)c1cn(C)c2ccccc12 | -22.4% (inactive)
61 | Nc1c(C(=O)NCc2ccco2)c2nc3ccccc3nc2n1CCc1ccc(F)cc1 | 23.6% (inactive)
62 | COc1cccc(NS(=O)(=O)c2ccc3c(c2)C2C=CCC2C(c2ccc(C(=O)O)cc2)N3)c1 (centres undefined) | 8.05% (inactive)
63 | S=c1[nH]nc(-c2cc(-c3ccccc3)n[nH]2)n1/N=C/c1c(Cl)cccc1Cl | 6.95% (inactive)
64 | O=C(Nc1ccccc1F)Nc1cc(S(=O)(=O)N2CCOCC2)ccc1N1CCCC1 | 6.3% (inactive)
65 | COCCn1c(-c2cccs2)csc1=Nc1cccnc1 | 3.35% (inactive)
66 | O=C(CNc1cccc2ccccc12)c1ccc([N+](=O)[O-])cc1 | -2.7% (inactive)
67 | CC(=O)NC1C(=O)N(CCN2CCOCC2)c2ccc(Cl)cc21 (centres undefined) | 25.8% (inactive)
68 | NCCSc1c(-c2ccccc2)[nH]c2ccccc12 | 0.7% (inactive)
69 | COc1ccc(CNC(=O)c2c(N)n(CCCN3CCOCC3)c3nc4ccccc4nc23)cc1 | 17.5% (inactive)
70 | O=C(O)c1ccc(N2N=C(c3ccccc3)CC2c2ccccc2)cc1 (centres undefined) | 60.1% (active)
71 | O=C(Cc1ccccc1Cl)NC1(O)C(=O)c2ccccc2C1=O | -30.6% (inactive)
72 | O=C(O)c1cc2cccc(S(=O)(=O)N3CCOCC3)c2cc1O | 49.6% (active)
73 | Cc1ccccc1NC(=O)c1ccc(N/N=C/c2ccccc2O)c([N+](=O)[O-])c1 | 24.7% (inactive)
74 | COCCCn1c(C(=O)N2CCOCC2)cc2c(=O)n3ccccc3nc21 | 52.1% (active)
75 | O=C(Nc1nnc(-c2ccccc2)o1)c1nc2ccccc2s1 | 11.1% (inactive)

Row | Structure (SMILES) | inhibition
76 | O=C1c2ccccc2C(=O)C12OC2c1ccc(Cl)cc1 (centres undefined) | 4.4% (inactive)
77 | N#C/C(=C\c1ccc(O)c(O)c1)C(=O)Nc1cccc2ncccc12 | 8.1% (inactive)
78 | Fc1ccc(-c2nc3cnccn3c2NC2CCCC2)cc1 | 57.9% (active)
79 | C[n+]1cccc2ccc3c(c21)OC(N)=C(C#N)C3c1ccccc1 (centres undefined) | -12.1% (inactive)
80 | Nc1c(N2CCCC2)cc(Cl)c2nonc12 | 22.4% (inactive)
81 | O=C(O)CSc1cc(C(=O)c2cc(F)ccc2O)cn2c(=O)c3c(-c4ccccc4)csc3nc12 | 28.9% (inactive)
82 | N=C1S/C(=C\c2ccco2)C(=O)N1c1ccc2c(c1)OCO2 | 12.6% (inactive)
83 | CCOc1ccc(C2C=C(c3ccccc3)Nc3ncnn32)cc1 (centres undefined) | 50.8% (active)
84 | Cc1ccc(NC(=O)CN2C(=O)S/C(=C/c3ccc(-c4cc(C(=O)O)ccc4C)o3)C2=O)cc1C | 37.2% (active)
85 | O=[N+]([O-])c1c(NCc2ccccc2)cc(N2CCc3ccccc3C2)c2nonc12 | 0.75% (inactive)
86 | CCC(=O)OCCNc1cc(Sc2nc3ccccc3s2)c2nonc2c1[N+](=O)[O-] | 1.05% (inactive)
87 | COc1cccc(-c2nc(SCC(=O)Nc3nc(-c4ccccc4)c(C)s3)[nH]c(=O)c2C#N)c1 | -0.65% (inactive)
88 | S=C(Nc1cccc(Cl)c1)Nc1ccc2cn[nH]c2c1 | 2.35% (inactive)
89 | COc1ccc(C(=O)Nc2ccc(-c3nnn(CC(=O)N4CCN(C(=O)c5ccco5)CC4)n3)cc2)cc1 | 25.6% (inactive)
90 | CN(C)c1ccc(NC(=O)c2sc(SCC(=O)Nc3ccc(Br)cc3)nc2N)cc1 | 8.25% (inactive)
91 | Fc1ccc(NC(=S)Nc2cccc3ccccc23)cc1F | -11.7% (inactive)
92 | COc1ccc(Br)cc1CNc1ccc(O)cc1 | -15.2% (inactive)
93 | COc1ccccc1C(=O)Nc1ccc(-c2nnn(CC(=O)NCc3ccco3)n2)cc1 | 13.7% (inactive)
94 | COc1ccc(/C=N/N=C2/CC(C)(C)Cc3n[nH]c(=O)cc32)cc1 | 0.85% (inactive)
95 | O=C(c1cccn2c(=O)c3cc4ccccc4cc3nc12)N1CCN(c2ccccc2)CC1 | 7.35% (inactive)
96 | COc1ccc(-c2ccnc3nc(/N=C/N(C)C)nn23)cc1 | 44.7% (active)
97 | O=C(O)c1cc(-c2ccco2)nn1-c1ccc(Cl)cc1 | 1.75% (inactive)
98 | CN(C)/C=N/c1nc2nccc(-c3cccc(Cl)c3)n2n1 | 57.1% (active)
99 | CN(C)c1cccc2cccc(N(C)C)c12 | 13.3% (inactive)
